# Assay results published in publication PMC7862700, “An all-to-all approach to the identification of sequence-specific readers for epigenetic DNA modifications on cytosine”.
# How the values were obtained:
# Experiment in all cases: DAPPL (digital affinity profiling via proximity ligation, sequencing); 10 mM Tris-HCl pH 7.5, 50 mM NaCl, 1 mM DTT, 4% glycerol, room temperature, 30 min; GST-TFs on glutathione beads, 16-mer random dsDNA library, 0.1% formaldehyde crosslink after washing; high values mean tight binding
# FEV = target: T1, FEV (Homo sapiens, UniProt Q99581 1-238); conditions: protein: recombinant; tags: N-terminal GST; dsDNA, one strand shown
# T1 sequence: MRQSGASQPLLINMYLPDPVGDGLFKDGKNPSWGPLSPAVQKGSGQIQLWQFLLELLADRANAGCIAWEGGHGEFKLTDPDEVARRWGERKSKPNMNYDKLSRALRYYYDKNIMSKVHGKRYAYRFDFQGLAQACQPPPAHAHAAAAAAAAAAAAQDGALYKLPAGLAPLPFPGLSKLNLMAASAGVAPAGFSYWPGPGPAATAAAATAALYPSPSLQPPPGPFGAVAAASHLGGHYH
# Outline: (§1)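 After expression in yeast as GST fusions, human transcription factors were bound to glutathione beads, DNA-barcoded and mixed with a tag-only sample. The pools were incubated with 200 nmole of a 16-mer random double-stranded DNA library in Tris/NaCl/DTT/glycerol buffer (30 min, room temperature), washed and crosslinked with 0.1% formaldehyde. Proximity ligation with BsaI/T4 ligase ran for 1 h at 37 °C, before PCR amplification and sequencing on an Illumina NextSeq500. Binding signal is a hexamer's read frequency for a factor divided by its frequency for the tag-only sample.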
# ETV5 = ETV5 (Homo sapiens, UniProt P41161 1-510); conditions: protein: recombinant; tags: N-terminal GST; dsDNA, one strand shown
# Outline: as §1
# HSF1 = HSF1 (Homo sapiens, UniProt Q00613 1-529); conditions: protein: recombinant; tags: N-terminal GST; chain copies: 3; dsDNA, one strand shown
# Outline: as §1
# SPIC = target: T2, SPIC (Homo sapiens, UniProt Q8N5J4 1-248); conditions: protein: recombinant; tags: N-terminal GST; dsDNA, one strand shown
# T2 sequence: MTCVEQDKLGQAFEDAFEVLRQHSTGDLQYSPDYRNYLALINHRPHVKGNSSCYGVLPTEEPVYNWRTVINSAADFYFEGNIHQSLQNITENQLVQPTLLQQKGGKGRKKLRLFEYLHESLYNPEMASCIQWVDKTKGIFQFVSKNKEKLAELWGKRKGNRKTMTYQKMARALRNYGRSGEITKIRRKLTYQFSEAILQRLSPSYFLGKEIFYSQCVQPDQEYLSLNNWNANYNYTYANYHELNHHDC
# Outline: as §1
# ELF4 = ELF4 (Homo sapiens, UniProt Q99607 1-663); conditions: protein: recombinant; tags: N-terminal GST; dsDNA, one strand shown
# Outline: as §1
# ELK4 = target: T3, ELK4 (Homo sapiens, UniProt P28324-2 1-405); conditions: protein: recombinant; tags: N-terminal GST; dsDNA, one strand shown
# T3 sequence: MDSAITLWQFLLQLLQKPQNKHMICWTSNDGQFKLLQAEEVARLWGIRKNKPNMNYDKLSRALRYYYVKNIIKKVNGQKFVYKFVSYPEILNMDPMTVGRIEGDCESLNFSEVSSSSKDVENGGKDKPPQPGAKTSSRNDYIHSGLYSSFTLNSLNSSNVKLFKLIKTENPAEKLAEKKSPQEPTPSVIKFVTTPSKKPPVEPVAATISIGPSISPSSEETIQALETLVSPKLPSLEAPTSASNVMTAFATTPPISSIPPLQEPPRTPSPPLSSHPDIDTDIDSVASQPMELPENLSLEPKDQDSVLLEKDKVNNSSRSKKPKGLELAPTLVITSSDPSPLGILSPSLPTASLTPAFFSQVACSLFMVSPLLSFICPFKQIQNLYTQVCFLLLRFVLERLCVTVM
# Outline: as §1
# ETV2 = target: T4, ETV2 (Homo sapiens, UniProt O00321 1-342); conditions: protein: recombinant; tags: N-terminal GST; dsDNA, one strand shown
# T4 sequence: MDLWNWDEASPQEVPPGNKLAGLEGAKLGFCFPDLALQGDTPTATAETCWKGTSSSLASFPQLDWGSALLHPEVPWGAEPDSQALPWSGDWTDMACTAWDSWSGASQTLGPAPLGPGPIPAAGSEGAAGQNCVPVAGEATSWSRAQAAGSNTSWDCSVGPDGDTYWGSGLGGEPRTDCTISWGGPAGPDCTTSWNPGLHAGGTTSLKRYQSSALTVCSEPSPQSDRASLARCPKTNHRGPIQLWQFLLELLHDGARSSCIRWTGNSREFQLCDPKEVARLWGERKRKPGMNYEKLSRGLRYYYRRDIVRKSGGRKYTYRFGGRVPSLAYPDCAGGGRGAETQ
# Outline: as §1
# ELF3 = target: T5, ELF3 (Homo sapiens, UniProt P78545 1-371); conditions: protein: recombinant; tags: N-terminal GST; dsDNA, one strand shown
# T5 sequence: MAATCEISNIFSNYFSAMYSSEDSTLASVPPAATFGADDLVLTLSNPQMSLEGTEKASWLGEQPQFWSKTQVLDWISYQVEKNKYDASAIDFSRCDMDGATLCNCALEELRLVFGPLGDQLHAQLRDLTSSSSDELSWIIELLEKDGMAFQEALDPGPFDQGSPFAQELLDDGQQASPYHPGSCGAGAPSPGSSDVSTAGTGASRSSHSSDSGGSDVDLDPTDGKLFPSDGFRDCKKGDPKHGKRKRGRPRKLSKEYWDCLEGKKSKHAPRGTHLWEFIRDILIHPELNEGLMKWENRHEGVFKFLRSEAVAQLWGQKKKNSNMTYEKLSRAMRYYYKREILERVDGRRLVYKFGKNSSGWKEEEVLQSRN
# Outline: as §1
# CRX = CRX (Homo sapiens, UniProt O43186 1-299); conditions: protein: recombinant; tags: N-terminal GST; dsDNA, one strand shown
# Outline: as §1
# ETV1 = ETV1 (Homo sapiens, UniProt P50549 1-477); conditions: protein: recombinant; tags: N-terminal GST; dsDNA, one strand shown
# Outline: as §1
# ERF = target: T6, ERF (Homo sapiens, UniProt P50548 1-548); conditions: protein: recombinant; tags: N-terminal GST; dsDNA, one strand shown
# T6 sequence: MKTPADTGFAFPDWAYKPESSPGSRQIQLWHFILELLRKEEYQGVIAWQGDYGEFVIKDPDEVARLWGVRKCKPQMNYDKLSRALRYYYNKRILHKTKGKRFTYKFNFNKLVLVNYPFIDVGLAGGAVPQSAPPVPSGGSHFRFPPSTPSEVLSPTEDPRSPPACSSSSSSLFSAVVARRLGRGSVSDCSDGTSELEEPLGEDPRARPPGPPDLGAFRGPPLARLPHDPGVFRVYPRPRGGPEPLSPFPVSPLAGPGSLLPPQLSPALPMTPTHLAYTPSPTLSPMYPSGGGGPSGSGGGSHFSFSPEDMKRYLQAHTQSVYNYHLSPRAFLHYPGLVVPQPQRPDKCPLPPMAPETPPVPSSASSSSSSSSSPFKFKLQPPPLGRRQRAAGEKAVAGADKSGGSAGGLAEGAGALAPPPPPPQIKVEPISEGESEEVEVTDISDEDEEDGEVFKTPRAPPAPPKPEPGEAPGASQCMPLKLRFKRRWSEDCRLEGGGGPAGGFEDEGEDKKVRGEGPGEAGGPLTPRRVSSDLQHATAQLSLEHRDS
# Outline: as §1
# ETV3L = target: T7, ETV3L (Homo sapiens, UniProt Q6ZN32 1-361); conditions: protein: recombinant; tags: N-terminal GST; dsDNA, one strand shown
# T7 sequence: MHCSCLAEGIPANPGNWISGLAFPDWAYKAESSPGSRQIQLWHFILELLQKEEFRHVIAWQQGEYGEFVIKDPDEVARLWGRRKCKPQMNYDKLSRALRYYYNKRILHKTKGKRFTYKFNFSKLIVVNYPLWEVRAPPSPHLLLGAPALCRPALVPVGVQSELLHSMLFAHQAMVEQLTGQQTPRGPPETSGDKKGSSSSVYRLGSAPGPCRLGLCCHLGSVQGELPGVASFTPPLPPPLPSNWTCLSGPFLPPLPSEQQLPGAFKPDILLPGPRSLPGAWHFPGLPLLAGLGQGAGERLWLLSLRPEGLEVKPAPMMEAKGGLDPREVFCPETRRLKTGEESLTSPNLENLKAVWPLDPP
# Outline: as §1
# ETS2 = target: T8, ETS2 (Homo sapiens, UniProt P15036 1-469); conditions: protein: recombinant; tags: N-terminal GST; dsDNA, one strand shown
# T8 sequence: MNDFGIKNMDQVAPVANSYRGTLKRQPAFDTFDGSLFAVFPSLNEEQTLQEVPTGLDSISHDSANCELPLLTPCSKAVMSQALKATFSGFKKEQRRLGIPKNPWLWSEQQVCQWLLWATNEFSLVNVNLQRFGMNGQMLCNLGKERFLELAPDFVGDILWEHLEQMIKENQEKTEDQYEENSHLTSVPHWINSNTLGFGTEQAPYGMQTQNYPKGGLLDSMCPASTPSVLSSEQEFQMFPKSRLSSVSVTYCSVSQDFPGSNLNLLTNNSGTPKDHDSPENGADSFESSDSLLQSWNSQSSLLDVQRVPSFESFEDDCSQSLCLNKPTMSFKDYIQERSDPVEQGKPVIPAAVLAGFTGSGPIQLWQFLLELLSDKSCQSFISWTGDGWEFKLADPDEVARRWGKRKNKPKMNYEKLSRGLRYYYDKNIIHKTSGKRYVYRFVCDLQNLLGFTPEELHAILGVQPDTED
# Outline: as §1
# SPDEF = target: T9, SPDEF (Homo sapiens, UniProt O95238 1-335); conditions: protein: recombinant; tags: N-terminal GST; dsDNA, one strand shown
# T9 sequence: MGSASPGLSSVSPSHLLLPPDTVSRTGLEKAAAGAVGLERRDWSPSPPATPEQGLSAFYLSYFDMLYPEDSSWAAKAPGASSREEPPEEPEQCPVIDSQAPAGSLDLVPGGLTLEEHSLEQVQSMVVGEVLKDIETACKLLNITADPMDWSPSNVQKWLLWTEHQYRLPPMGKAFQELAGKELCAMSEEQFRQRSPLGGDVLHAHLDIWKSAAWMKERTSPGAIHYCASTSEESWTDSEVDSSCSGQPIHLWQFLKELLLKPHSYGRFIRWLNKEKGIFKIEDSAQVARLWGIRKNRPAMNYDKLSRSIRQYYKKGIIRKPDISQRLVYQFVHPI
# Outline: as §1
# ETV7 = target: T10, ETV7 (Homo sapiens, UniProt Q9Y603 1-341); conditions: protein: recombinant; tags: N-terminal GST; dsDNA, one strand shown
# T10 sequence: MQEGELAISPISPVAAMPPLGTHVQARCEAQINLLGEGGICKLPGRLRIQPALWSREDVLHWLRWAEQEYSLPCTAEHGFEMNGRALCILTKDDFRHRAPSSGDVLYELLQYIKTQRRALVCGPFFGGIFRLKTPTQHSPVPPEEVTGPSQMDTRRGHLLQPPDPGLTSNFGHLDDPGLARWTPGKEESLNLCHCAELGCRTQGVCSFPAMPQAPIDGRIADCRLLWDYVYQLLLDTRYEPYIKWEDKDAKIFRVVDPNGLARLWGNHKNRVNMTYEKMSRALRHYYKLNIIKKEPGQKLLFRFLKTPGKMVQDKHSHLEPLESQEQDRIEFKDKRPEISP
# Outline: as §1
# ELF5 = target: T11, ELF5 (Homo sapiens, UniProt Q9UKW6-2 1-255); conditions: protein: recombinant; tags: N-terminal GST; dsDNA, one strand shown
# T11 sequence: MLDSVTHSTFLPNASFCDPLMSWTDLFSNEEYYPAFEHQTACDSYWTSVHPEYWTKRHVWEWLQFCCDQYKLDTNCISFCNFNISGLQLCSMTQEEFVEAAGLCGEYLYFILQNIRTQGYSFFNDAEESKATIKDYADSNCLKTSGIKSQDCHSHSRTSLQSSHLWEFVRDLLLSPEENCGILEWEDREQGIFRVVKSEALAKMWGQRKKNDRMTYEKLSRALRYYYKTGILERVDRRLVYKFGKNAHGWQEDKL
# Outline: as §1
# ETV3 = target: T12, ETV3 (Homo sapiens, UniProt P41162-2 1-143); conditions: protein: recombinant; tags: N-terminal GST; dsDNA, one strand shown
# T12 sequence: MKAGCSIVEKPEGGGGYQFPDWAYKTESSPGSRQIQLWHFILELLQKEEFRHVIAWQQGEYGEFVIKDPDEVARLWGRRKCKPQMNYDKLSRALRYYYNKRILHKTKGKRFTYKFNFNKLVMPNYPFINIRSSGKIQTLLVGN
# Outline: as §1
# ETV6 = ETV6 (Homo sapiens, UniProt P41212 1-452); conditions: protein: recombinant; tags: N-terminal GST; dsDNA, one strand shown
# Outline: as §1
# Sequence of ETV1 (P50549 whole entry): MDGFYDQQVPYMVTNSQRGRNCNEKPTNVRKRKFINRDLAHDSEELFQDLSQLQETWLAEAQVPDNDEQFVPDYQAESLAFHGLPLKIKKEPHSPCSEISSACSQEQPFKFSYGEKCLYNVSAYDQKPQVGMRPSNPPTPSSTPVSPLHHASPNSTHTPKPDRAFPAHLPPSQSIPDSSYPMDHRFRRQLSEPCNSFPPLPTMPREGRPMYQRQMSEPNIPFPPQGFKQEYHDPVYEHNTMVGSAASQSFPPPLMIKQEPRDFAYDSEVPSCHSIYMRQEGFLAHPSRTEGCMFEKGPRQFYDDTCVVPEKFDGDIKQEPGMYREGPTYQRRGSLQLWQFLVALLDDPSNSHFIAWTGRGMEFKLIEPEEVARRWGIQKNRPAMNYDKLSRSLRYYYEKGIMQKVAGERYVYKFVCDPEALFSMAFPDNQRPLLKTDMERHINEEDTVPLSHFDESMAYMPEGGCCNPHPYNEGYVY
# Sequence of CRX (O43186 whole entry): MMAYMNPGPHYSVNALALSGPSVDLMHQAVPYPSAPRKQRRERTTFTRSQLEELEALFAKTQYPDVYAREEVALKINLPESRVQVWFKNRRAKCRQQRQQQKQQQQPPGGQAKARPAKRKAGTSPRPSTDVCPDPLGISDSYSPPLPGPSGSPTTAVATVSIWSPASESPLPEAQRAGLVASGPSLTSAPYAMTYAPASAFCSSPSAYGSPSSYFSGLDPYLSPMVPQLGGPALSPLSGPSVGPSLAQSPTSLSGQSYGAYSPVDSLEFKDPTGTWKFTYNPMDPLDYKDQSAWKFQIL
# Sequence of ETV6 (P41212 whole entry): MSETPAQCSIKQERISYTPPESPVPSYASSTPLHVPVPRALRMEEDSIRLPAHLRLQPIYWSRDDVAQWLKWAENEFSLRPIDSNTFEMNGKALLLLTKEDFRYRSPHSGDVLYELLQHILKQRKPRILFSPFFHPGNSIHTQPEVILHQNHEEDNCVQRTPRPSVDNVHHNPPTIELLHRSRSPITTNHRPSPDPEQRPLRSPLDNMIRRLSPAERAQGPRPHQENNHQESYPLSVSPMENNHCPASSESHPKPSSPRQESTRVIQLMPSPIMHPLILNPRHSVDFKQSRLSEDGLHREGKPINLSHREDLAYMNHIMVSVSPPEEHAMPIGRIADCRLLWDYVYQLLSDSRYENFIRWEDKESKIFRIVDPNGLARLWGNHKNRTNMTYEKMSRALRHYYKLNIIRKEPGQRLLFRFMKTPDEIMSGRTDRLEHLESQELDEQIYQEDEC
# Sequence of ETV5 (P41161 whole entry): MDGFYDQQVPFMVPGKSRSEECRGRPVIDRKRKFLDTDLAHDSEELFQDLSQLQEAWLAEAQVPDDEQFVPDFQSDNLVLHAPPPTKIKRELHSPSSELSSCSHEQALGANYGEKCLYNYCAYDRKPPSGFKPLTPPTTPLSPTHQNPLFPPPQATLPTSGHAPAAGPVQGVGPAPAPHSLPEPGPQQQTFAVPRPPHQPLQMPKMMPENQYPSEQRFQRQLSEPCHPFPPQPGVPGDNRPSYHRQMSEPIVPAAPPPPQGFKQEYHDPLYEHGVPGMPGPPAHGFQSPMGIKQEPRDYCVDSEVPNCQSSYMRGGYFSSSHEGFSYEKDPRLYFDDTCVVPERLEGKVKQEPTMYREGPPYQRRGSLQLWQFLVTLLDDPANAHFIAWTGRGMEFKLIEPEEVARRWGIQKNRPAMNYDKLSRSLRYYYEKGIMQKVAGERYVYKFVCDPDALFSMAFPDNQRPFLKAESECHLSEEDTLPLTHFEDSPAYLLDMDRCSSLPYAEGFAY
# Sequence of ELF4 (Q99607 whole entry): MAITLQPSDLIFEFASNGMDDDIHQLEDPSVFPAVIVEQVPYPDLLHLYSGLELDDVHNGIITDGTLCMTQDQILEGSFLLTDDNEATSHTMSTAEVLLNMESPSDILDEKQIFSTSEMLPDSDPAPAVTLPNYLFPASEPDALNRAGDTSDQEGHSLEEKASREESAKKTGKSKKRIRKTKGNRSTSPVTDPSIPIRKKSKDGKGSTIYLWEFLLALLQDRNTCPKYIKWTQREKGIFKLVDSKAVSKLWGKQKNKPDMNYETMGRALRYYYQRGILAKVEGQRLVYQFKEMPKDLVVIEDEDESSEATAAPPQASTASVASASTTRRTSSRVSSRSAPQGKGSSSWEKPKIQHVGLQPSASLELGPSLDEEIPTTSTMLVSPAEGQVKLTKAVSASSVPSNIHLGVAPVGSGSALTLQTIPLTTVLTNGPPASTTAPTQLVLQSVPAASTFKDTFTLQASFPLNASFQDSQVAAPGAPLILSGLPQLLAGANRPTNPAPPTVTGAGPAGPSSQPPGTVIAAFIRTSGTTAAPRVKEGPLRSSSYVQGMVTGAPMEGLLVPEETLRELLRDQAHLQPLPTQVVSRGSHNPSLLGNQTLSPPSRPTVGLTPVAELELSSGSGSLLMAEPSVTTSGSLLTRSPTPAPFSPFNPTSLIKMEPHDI
# Sequence of HSF1 (Q00613 whole entry): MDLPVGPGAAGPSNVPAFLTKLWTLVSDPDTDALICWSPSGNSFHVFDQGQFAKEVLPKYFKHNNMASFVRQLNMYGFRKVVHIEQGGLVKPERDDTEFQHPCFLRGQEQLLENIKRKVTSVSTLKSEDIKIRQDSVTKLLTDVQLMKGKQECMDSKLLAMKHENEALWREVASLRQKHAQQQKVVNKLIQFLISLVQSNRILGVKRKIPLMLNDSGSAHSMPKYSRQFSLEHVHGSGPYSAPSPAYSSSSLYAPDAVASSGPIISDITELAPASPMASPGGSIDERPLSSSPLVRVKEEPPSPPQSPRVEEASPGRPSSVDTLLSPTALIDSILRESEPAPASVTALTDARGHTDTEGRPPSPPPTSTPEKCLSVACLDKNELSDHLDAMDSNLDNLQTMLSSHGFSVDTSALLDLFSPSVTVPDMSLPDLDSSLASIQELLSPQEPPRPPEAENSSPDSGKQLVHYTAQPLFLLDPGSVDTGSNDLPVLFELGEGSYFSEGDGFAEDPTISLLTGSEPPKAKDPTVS
sequence,measurement,setting,value
TATAAT,binding signal,FEV,"1.16 fold enrichment (6-mer frequency, TF over GST control)"
same,binding signal,ETV5,"1.17 fold enrichment (6-mer frequency, TF over GST control)"
same,binding signal,HSF1,"1.82 fold enrichment (6-mer frequency, TF over GST control)"
same,binding signal,SPIC,"1.1 fold enrichment (6-mer frequency, TF over GST control)"
same,binding signal,ELF4,"1.13 fold enrichment (6-mer frequency, TF over GST control)"
same,binding signal,ELK4,"1.25 fold enrichment (6-mer frequency, TF over GST control)"
same,binding signal,ETV2,"1.3 fold enrichment (6-mer frequency, TF over GST control)"
same,binding signal,ELF3,"1.27 fold enrichment (6-mer frequency, TF over GST control)"
same,binding signal,CRX,"2.69 fold enrichment (6-mer frequency, TF over GST control)"
same,binding signal,ETV1,"1.15 fold enrichment (6-mer frequency, TF over GST control)"
same,binding signal,ERF,"1.25 fold enrichment (6-mer frequency, TF over GST control)"
same,binding signal,ETV3L,"1.23 fold enrichment (6-mer frequency, TF over GST control)"
same,binding signal,ETS2,"1.19 fold enrichment (6-mer frequency, TF over GST control)"
same,binding signal,SPDEF,"1.27 fold enrichment (6-mer frequency, TF over GST control)"
same,binding signal,ETV7,"1.17 fold enrichment (6-mer frequency, TF over GST control)"
same,binding signal,ELF5,"1.18 fold enrichment (6-mer frequency, TF over GST control)"
same,binding signal,ETV3,"1.19 fold enrichment (6-mer frequency, TF over GST control)"
same,binding signal,ETV6,"1.24 fold enrichment (6-mer frequency, TF over GST control)"
